# From PubChem BioAssay (NCI)
# “And” between values parts separate entries of the source, which are not always exact repeats. Equal entries are not always repeated. The panel holds about 79,000 compounds, 15% with a hit somewhere; the sample as a whole holds those more often. Unmarked numbers belong to inactive results. The source made the active and inactive calls. Cut-off read from the data, not from the text of the source: active = growth inhibition above about 70%; inactive = the rest.
# Experiments:
# [1] = NCI Yeast Anticancer Drug Screen. Data for the rad50 strain (AID 155);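 note: 0% = growth of vehicle-only cultures of the same strain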; conditions: S. cerevisiae rad50 strain growth inhibition; at 50.0 µM; hits give high values
# Procedure, shortened: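 Cells are treated with compound, grown, and their growth is then scored against vehicle-only cultures of the same repair-deficient yeast strain.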
# [2] = NCI Yeast Anticancer Drug Screen. Data for the mec2-1 strain (AID 157); conditions: S. cerevisiae mec2-1 strain, at 50.0 µM, hits give high values
# Procedure, shortened: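 Growth inhibition is read against vehicle-treated controls after compound exposure of the mec2-1 yeast strain, which is defective in DNA damage repair or cell cycle control.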
# [3] = NCI Yeast Anticancer Drug Screen. Data for the mlh1 rad18 strain (AID 175); conditions: S. cerevisiae mlh1 rad18 strain growth inhibition; at 50.0 µM; hits give high values
# Procedure, shortened: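 Cells of a genetically altered yeast strain, deficient in DNA damage repair, were treated with compound. Their growth was then compared with that of vehicle-treated cultures to give inhibition.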
# [4] = NCI Yeast Anticancer Drug Screen. Data for the sgs1 mgt1 strain (AID 161);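 note: 0% = growth of cultures given vehicle only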; conditions: S. cerevisiae sgs1 mgt1 strain, at 50.0 µM, hits give high values
# Procedure, shortened: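 Compounds are added to genetically altered yeast, and growth is compared with cultures given vehicle alone to give percent inhibition.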
# [5] = NCI Yeast Anticancer Drug Screen. Data for the bub3 strain (AID 167); conditions: S. cerevisiae bub3 mutant strain, at 50.0 µM, hits give high values
# Procedure, shortened: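 Part of a panel of yeast mutants defective in DNA damage repair or cell cycle regulation. Each strain is grown with compound, and inhibition is calculated relative to solvent-treated cultures.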
# [6] = NCI Yeast Anticancer Drug Screen. Data for the cln2 rad14 strain (AID 165);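 note: 0% = growth equal to vehicle treated cultures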; conditions: S. cerevisiae cln2 rad14 strain, at 50.0 µM, hits give high values
# Procedure, shortened: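 Growth inhibition, relative to vehicle-treated controls, is the read-out. The test organism is a yeast strain with defined genetic alterations, cln2 rad14.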
smiles,measurement,setting,value
CC(C)N(C)c1ccc(N=Nc2cc(Cl)ccc2Cl)cc1,growth inhibition,[1],-27.6%
same,growth inhibition,[2],-36.8%
same,growth inhibition,[3],-24.4%
O=C(O)c1ccccc1Oc1ccccc1C(=O)O,growth inhibition,[1],-8.75%
same,growth inhibition,[2],-22.9%
same,growth inhibition,[3],-22.6%
CS(=O)(=O)c1ccc(NN)c([N+](=O)[O-])c1 (tested in a mixture with another compound),growth inhibition,[1],-25.7%
same,growth inhibition,[2],-46.8%
same,growth inhibition,[3],-39.1%
Cc1ccccc1Nc1n[nH]c(=S)s1,growth inhibition,[1],46.1%
same,growth inhibition,[2],17.8%
same,growth inhibition,[3],33%
O=C(CCc1ccc(O)cc1)N/N=C/c1cc(Br)ccc1O,growth inhibition,[1],-29.6%
same,growth inhibition,[2],-38.4%
same,growth inhibition,[3],-20.6%
COc1ccc(C(=O)CC2CCCC(CC(=O)c3ccc(OC)cc3)N2C)cc1 (stereo unspecified),growth inhibition,[1],5.4%
same,growth inhibition,[2],-6.05%
same,growth inhibition,[3],30.4%
COc1ccc(/C=C(\C#N)c2ccc(C)cc2)cc1OC,growth inhibition,[1],50.4%
same,growth inhibition,[2],52.8%
same,growth inhibition,[3],38.1%
CC(=O)CC(=O)N1CCN(C(=O)CC(C)=O)CC1,growth inhibition,[1],-16.9%
same,growth inhibition,[2],-16.8%
same,growth inhibition,[3],-23.3%
CS(=O)(=O)c1ccc(NN)c(S(C)(=O)=O)c1,growth inhibition,[1],-9.4%
same,growth inhibition,[2],-10.3%
same,growth inhibition,[3],11.8%
C=CCOc1cccc(OCC=C)c1C,growth inhibition,[1],-14.9%
same,growth inhibition,[2],-20%
same,growth inhibition,[3],-3.9%
COc1cc(/C=N/N2CCCCC2)cc(OC)c1OC,growth inhibition,[1],-19%
same,growth inhibition,[2],-16.6%
same,growth inhibition,[3],-21.8%
O=C(O)C(O)C(O)C(OC1OC(CO)C(O)C(O)C1O)C(O)CO.O=C(O)C(O)C(O)C(OC1OC(CO)C(O)C(O)C1O)C(O)CO.[NH-]C1CCCCC1[NH-].[Pt+2] (stereo unspecified),growth inhibition,[3],-63.5%
Cc1ccc(CNc2cc(C)ccn2)cc1,growth inhibition,[1],42.9%
same,growth inhibition,[3],26.9%
CCCCCCCCCCCC(O)CCCCC (stereo unspecified),growth inhibition,[1],-15%
same,growth inhibition,[3],-38.9%
CC(C)n1c2c([n+](C)c1/C=C/c1ccccc1)C(=O)c1ccccc1C2=O,growth inhibition,[4],89.9% (active)
same,growth inhibition,[5],50.4%
Cc1ccc(Cl)cc1NCN1C(=O)c2ccccc2C1=O,growth inhibition,[1],1.35%
same,growth inhibition,[3],11.1%
O=C1CCCCCC2=NC12 (stereo unspecified),growth inhibition,[3],-25.6%
N#CCS(=O)(=O)c1cccc[n+]1[O-],growth inhibition,[3],-37.5%
O=C(O)C(=O)C(O)C(O)C(O)CO.O=C(O)C(=O)C(O)C(O)C(O)CO.[NH-]C1CCCCC1[NH-].[Pt+2] (stereo unspecified),growth inhibition,[3],-53.1%
Nc1ccc2ccc(N)cc2c1,growth inhibition,[3],-33.1%
Nc1ccc2[nH]c(-c3ccccc3)cc(=O)c2c1,growth inhibition,[1],-38%
same,growth inhibition,[3],-15.9%
C[n+]1ccccc1/C=C/c1cccc(O)c1,growth inhibition,[1],14%
same,growth inhibition,[3],17.8%
Cc1ccc(/C=N/N2C(=O)c3ccccc3C2=O)cc1,growth inhibition,[1],-28.9%
same,growth inhibition,[3],-37.9%
Oc1ccccc1C=NCC1CCC(CN=Cc2ccccc2O)CC1 (stereo unspecified),growth inhibition,[1],8.85%
same,growth inhibition,[3],21%
CCCCCCCC/C=C\CCCCCCCCOC(N)=O,growth inhibition,[1],-30.7%
same,growth inhibition,[3],-17.1%
CCOC(=O)CC(=O)c1ccccc1,growth inhibition,[4],8.9% and -0.85%
same,growth inhibition,[6],10.8% and 11.1%
same,growth inhibition,[5],13.8% and -12.7%
CN(C)c1ccc2c(Nc3ccc(NS(C)(=O)=O)cc3)c3ccc(N(C)C)cc3nc2c1,growth inhibition,[3],65.6%
CC(=O)CC1CCCC(CC(C)=O)N1C (stereo unspecified),growth inhibition,[1],-9.3%
same,growth inhibition,[3],0.2%
O=C(/C=C/C=C/c1ccccc1)c1ccc(Cl)cc1,growth inhibition,[1],-12.3%
same,growth inhibition,[3],3.5%
CCOC(=O)CN1C(=O)C(=O)c2ccccc21,growth inhibition,[1],18.9%
same,growth inhibition,[3],24.4%
CN(C)/C=C/C(=O)c1ccccc1[N+](=O)[O-],growth inhibition,[1],16.7%
same,growth inhibition,[3],12.2%
O=C1OC(c2ccc(Cl)cc2)=N/C1=C\c1ccccc1,growth inhibition,[1],-4.85%
same,growth inhibition,[3],-6.65%
[Br][Sn]([CH2][Sn]([Br])([c]1ccccc1)[c]1ccccc1)([c]1ccccc1)[c]1ccccc1,growth inhibition,[3],81.8% (active)
N=C(N)c1ccc(N=Nc2c(O)ccc3cc(O)ccc23)cc1,growth inhibition,[3],-27.5%
CC/C(=C\c1cccc([N+](=O)[O-])c1)C(=O)O,growth inhibition,[1],-9.65%
same,growth inhibition,[3],-5.55%
OCCOCCOCCOCCO,growth inhibition,[6],-48.1%
CC(C)c1cc(C(=O)O)c(O)c(C(C)C)c1.CC(C)c1cc(C(=O)O)c(O)c(C(C)C)c1.[Cu],growth inhibition,[3],54.6%
CCOC(=O)C(C#N)N=Nc1ccccc1 (stereo unspecified),growth inhibition,[1],10.2%
same,growth inhibition,[3],10.2%
Nc1ccccc1CCc1ccccc1N,growth inhibition,[1],18.2%
same,growth inhibition,[3],12.4%
[Cl][Sn]([CH2][Sn]([Cl])([c]1ccccc1)[c]1ccccc1)([c]1ccccc1)[c]1ccccc1,growth inhibition,[3],82.2% (active)
COc1ccc(COC(=O)N=[N+]=[N-])cc1,growth inhibition,[1],19.1%
same,growth inhibition,[3],13.4%
CCOC(=O)c1c(N)sc2c1CCN(Cc1ccccc1)C2,growth inhibition,[1],39.4%
same,growth inhibition,[3],21.9%
O=c1oc(-c2cccc([N+](=O)[O-])c2)nc2ccccc12,growth inhibition,[1],4.4%
same,growth inhibition,[3],4.8%
Nc1nc([Se]c2nc(N)nc3c2ncn3C2OC(CO)C(O)C2O)c2ncn(C3OC(CO)C(O)C3O)c2n1 (stereo unspecified),growth inhibition,[3],-32.2%
O=C1C2C3C=CC(C2C(=O)N1CO)C1C2C(=O)N(CO)C(=O)C2C31 (stereo unspecified),growth inhibition,[3],2.2%
O=C(NC(CO)C(O)c1ccc([N+](=O)[O-])cc1)C(Cl)Cl (stereo unspecified),growth inhibition,[1],-32.2%
same,growth inhibition,[3],-19.5%
NC(=O)C(=O)N/N=C/c1ccc2c(c1)CCC2,growth inhibition,[1],-2.45%
same,growth inhibition,[3],8.3%
O=[N+]([O-])c1ccc(-n2[nH]nnc2=S)cc1,growth inhibition,[1],-6.7%
same,growth inhibition,[3],16.1%
Cc1c(CNc2ccc(C(=O)NC(CC(=O)O)C(=O)O)cc2)ccc2nc(N)nc(N)c12 (stereo unspecified),growth inhibition,[4],47.8%
same,growth inhibition,[6],9.35%
same,growth inhibition,[5],16.4%
NCCSC(C[N+](=O)[O-])c1ccccc1Cl (stereo unspecified),growth inhibition,[3],87.4% (active)
COc1ccc(C2NC(=O)c3ccccc3N2)c(OC)c1OC (stereo unspecified),growth inhibition,[1],-8.55%
same,growth inhibition,[3],-16.4%
